# Screening data (PubChem)
# Shn3 inh set2: Schnurri-3 reporter inhibition in Clone20 osteoblasts | Clone20 osteoblast Shn3 3'UTR firefly luciferase, 24 h | 360,000 tested, 0.52% active | inhibition, % at 12.5 µM | AID 588674;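 active means mean inhibition of at least 75% with every replicate also reaching 75%; inconclusive means mean inhibition at least 75% but some replicate below; inactive means mean inhibition below 75%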
# Jurkat NFkB inh: lowers PMA/ionomycin-induced NF-kB signal in Jurkat cells; PMA/ionomycin-induced NF-kB luciferase reporter, luminescence; inhibition, % at 4 µM; 330,000 tested, 0.53% active; in the data active means inhibition above about 50%
# Gli-Sufu block: antagonists of Gli-Sufu signaling; Sufu-KO-LIGHT fibroblasts, Gli luciferase reporter luminescence; 340,000 tested, 0.74% active; inhibition, % at 5 µM; AID 588413;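 active means inhibition above about 55%, limit read from the data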
# TAG inh: reduces triacylglycerol accumulation in H9c2 cells | Nile Red lipid (TAG) fluorescence; cells loaded with 200 µM oleic acid | inhibition, % at 12.5 µM | 230,000 tested, 0.66% active;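 active means pattern-corrected inhibition of lipid staining of at least 50% with the nuclear-stain viability signal not falling by more than 50%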
# aSyn UTR inh: MLPCN primary screen, SNCA 5' untranslated region; AID 1813; 300,000 tested, 0.82% active; inhibition, % (tested at 7.5 µM); alpha-synuclein 5'UTR reporter, inhibitor activity; in the data active means inhibition above about 60%; inconclusive means no clear call, values can overlap the other calls;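 further: H4 neuroglioblastoma cells stably carrying SNCA 5'UTR luciferase fusion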
# 697 NFkB inh: inhibitors of the PMA/ionomycin-induced NF-kB reporter in 697 B cells; 697 B-cell NF-kB luciferase reporter, 16 h; AID 435022; 330,000 tested, 0.33% active; inhibition, % at 4 µM; in the data active means inhibition above about 35%
# A number is an active result; – = inactive; ? = inconclusive; · = no result shown. Compounds with a hit are over-represented: about 2.3% of the library has one in this group of screens.
SMILES,Shn3 inh set2,Jurkat NFkB inh,Gli-Sufu block,TAG inh,aSyn UTR inh,697 NFkB inh
COc1cc2cc(C(=O)N3CC(COS(C)(=O)=O)c4ccc(O)cc43)[nH]c2c(OC)c1OC (stereo unspecified),95,·,94,–,·,·
CC(C)n1c(O)c(C=NCc2cccnc2)c(=O)[nH]c1=S,–,–,–,–,–,–
Cn1c(=O)n(C)c2cc([N+](=O)[O-])c(N3CCNCC3)cc21,–,–,57,–,–,–
Clc1ccc2c(c1)C(OC1CN3CCC1CC3)c1ccccc1CS2 (stereo unspecified),–,–,–,·,–,–
CNc1cc(Cl)c2nonc2c1[N+](=O)[O-],90,·,–,79,–,·
O=C1NCCCCC1(Cl)Cl,–,·,–,–,·,·
Clc1ccc(C(c2ccc(Cl)cc2)n2cc[n+](CC(OCc3ccc(Cl)cc3Cl)c3ccc(Cl)cc3Cl)c2)cc1 (stereo unspecified),87,–,–,–,·,–
C[C@H]1[C@@H](OS(=O)(=O)O)C[C@@H]2C[C@H]([C@@H](O)c3cc(=O)[nH]c(=O)[nH]3)NC3=NC[C@H]1N32,98,·,76,·,·,·
CC1Oc2cc3c(-c4c(O)cc(O)c5c(O)c6c(cc45)OC(C)C(C)C6=O)c(O)cc(O)c3c(O)c2C(=O)C1C (stereo unspecified),88,–,68,·,87,–
CC1CCC(C(C)C)C(OC(=O)Cn2c(COc3ccccc3)[n+](C)c3ccccc32)C1 (stereo unspecified),–,–,–,104,66,–
O=C1CC(N2CCC(n3c(=O)[nH]c4ccccc43)CC2)C(=O)N1c1ccc(F)cc1 (stereo unspecified),–,–,–,–,–,–
Clc1ccc(COC(Cn2ccnc2)c2ccc(Cl)cc2Cl)cc1 (stereo unspecified),–,–,–,–,–,–
CC(N)C(=O)NC1C2C(=C(O)CC(O)C2O)C(=O)OC1(C)C(Cl)Cl (stereo unspecified),96,·,76,–,·,·
COc1cc2c(cc1OC)C(C)NCC2 (stereo unspecified),–,–,–,–,·,–
COC1C(O)C(C)OC(OC2CCC3(C)C(CCC4C3C(O)CC3(C)C(C5=CC(=O)OC5)CCC43O)C2)C1O (stereo unspecified),–,·,–,–,·,·
Cc1cc([N+](=O)[O-])c2ccccc2[n+]1[O-],?,–,–,–,127,–
Cc1ccccc1-[n+]1c(-c2ccccc2)cc(-c2ccccc2)cc1-c1ccccc1,–,–,77,–,–,–
COc1ccccc1OCC(=O)Nc1ccc(Cl)cc1C(=O)c1ccccc1,–,–,–,·,–,–
CN(C)CC(C(=O)Cc1ccccc1)c1ccccc1 (stereo unspecified),95,·,–,–,·,·
CNc1ccc2oc(C[C@H]3O[C@@]4(CC[C@H]3C)O[C@H]([C@H](C)C(=O)c3ccc[nH]3)[C@H](C)C[C@H]4C)nc2c1C(=O)O,97,–,83,–,117,–
CC=CC(C)=CC(C)C(=O)CC(O)CC1CC(=O)NC(=O)C1 (stereo unspecified),–,·,·,–,·,·
Cc1nc2ncnn2c(C)c1CCC(=O)N1CCC2(CC1)OCCO2,–,–,–,·,–,–
CCC(=NCC1CCCO1)c1c(O)n(-c2ccccc2C)c(=O)[nH]c1=O (stereo unspecified),–,–,–,–,–,–
O=[N+]([O-])c1ccc(N2CCCC2)c2ncccc12,–,–,–,–,–,–
N#Cc1c(Br)n(C2OC(CO)C(O)C2O)c2ncnc(N)c12 (stereo unspecified),–,·,–,52,·,·
SMILES,Shn3 inh set2,Jurkat NFkB inh,Gli-Sufu block,TAG inh,aSyn UTR inh,697 NFkB inh
CCCCOc1ccc(CC2C(=O)N(C)C(=O)N(C)C2=O)cc1,–,–,–,·,–,–
CC1=CC(C)CC(C)OC(=O)CC(c2ccc(O)cc2)NC(=O)C(Cc2c(Br)[nH]c3ccccc23)N(C)C(=O)C(C)NC(=O)C(C)C1 (stereo unspecified),–,·,83,98,·,·
FC(F)(F)c1cccc(C2NCc3ccccc3-n3cccc32)c1 (stereo unspecified),–,–,–,·,–,–
COC1CC2C=C(C)C=CC=CC(=O)NC(c3ccccc3)CC=CCCC(O)CC(=O)C2=C1O (stereo unspecified),98,·,·,·,·,·
N#CC12CNCC1CN=N2 (stereo unspecified),–,·,–,·,–,·
CNC(=O)Oc1ccc(-c2cn3cc(C)ccc3n2)cc1,–,–,–,·,76,–
O=C(c1cccc([N+](=O)[O-])c1)C12CN3CN(CN(C3)C1)C2,–,–,–,–,–,–
CCOc1cc2c(cc1OCC)-n1cccc1C(c1ccc(C(C)C)cc1)NC2 (stereo unspecified),90,–,–,·,–,–
Oc1ccccc1-[n+]1c(-c2ccccc2)cc(-c2ccccc2)cc1-c1ccccc1,–,–,–,–,–,–
CC1CC(C)(O)CC(C(O)CC2CC(=O)NC(=O)C2)C1=O (stereo unspecified),94,·,84,–,·,·
COc1ccc2c(c1OC)CN1CCc3cc4c(cc3[C@H]1C2)OCO4,–,–,–,–,·,–
CC(=O)O[C@H]1C[C@@H]2OC3C=C(C)CCC3(C)[C@@]1(C)[C@@]21CO1 (stereo partly specified),98,·,66,–,·,·
NC(=O)c1c(Br)n(C2OC(CO)C(O)C2O)c2ncnc(N)c12 (stereo unspecified),–,·,–,–,·,·
CCN(CCCl)c1cc(CN(C)C)cc(NC(=O)c2ccc(C(=O)Nc3cc(CN(C)C)cc(N(CC)CCCl)c3)cc2)c1,96,·,–,–,·,·
CCC1CN2CCc3cc(OC)c(OC)cc3C2CC1CC1NCCc2c1[nH]c1ccc(O)cc21 (stereo unspecified),92,·,87,–,·,·
CCOC(=O)c1c(N)n(CCCOC(=O)c2ccco2)c2nc3ccccc3nc12,–,–,–,53,114,–
O=C(c1c[nH]c2ccc(S(=O)(=O)N3CCOCC3)cc2c1=O)N1CCC2(CC1)OCCO2,–,–,–,–,–,–
COC(=O)C1=C(c2ccc(-c3ccccc3)c(F)c2)C[C@@H]2CC[C@H]1N2C(=O)N1CCCCC1,–,–,–,–,·,–
Cc1cccc(N2C(=O)NC(=O)/C(=C\C=C\c3ccco3)C2=O)c1,98,–,–,–,–,–
CCNC(=O)[C@H]1O[C@@H](n2cnc3c(N)ncnc32)[C@H](O)[C@@H]1O,–,–,–,–,–,–
C=C1C(=O)OC2CC(C)C3C=CC(=O)C3(C)C(O)C12 (stereo unspecified),97,·,94,–,·,·
CC(=O)OC1CC2OC3C=C(C)CCC3(C)C1(C)C21CO1 (stereo unspecified),98,·,·,·,·,·
Cc1cc([N+](=O)[O-])c(Cl)cc1NC(=O)C(C)C,–,–,–,·,–,–
CNC(=O)Oc1cccc2ccccc12,·,–,–,–,–,–
CC1(C)C2CC=C(CN3CCC(O)CC3)C1C2 (stereo unspecified),–,–,–,·,–,–
